{"source": "PubChem BioAssay AID624167", "about": "(Sanford-Burnham Center for Chemical Genomics, 2012)", "data": [{"experiment": "inhibition of PEG-3 promoter-driven reporter – cell-based, HeLa, luciferase, CREF/GAPDH counter-screen panel, dose response (AID 624167)", "conditions": "CREF/GAPDH counter-screens; run 1, dose range 1, at 100 µM (top of the series)", "units": {"inhibition": "%"}, "values": [{"compound": "COc1cc(/C=C2\\SC(=Nc3ccccc3OC)NC2=O)ccc1O", "inhibition": 43.9}, {"compound": "CC1=NOC(=O)/C1=C\\c1ccc(-c2ccccc2Br)o1", "inhibition": 94.2}, {"compound": "Cc1cc(C)c2sc(NNC(=O)c3ccc(S(=O)(=O)N4CCc5ccccc5C4)cc3)nc2c1", "inhibition": 58.6}, {"compound": "C=C1CC2(OC1=O)c1ccccc1CCc1ccccc12", "inhibition": 100}, {"compound": "O=[N+]([O-])c1ccc(S(=O)(=O)c2ccccc2)nc1", "inhibition": 100}, {"compound": "Clc1ccccc1/C=C/c1nc(-c2ccccn2)no1", "inhibition": 97.4}, {"compound": "CS(=O)(=O)c1ccc(-c2cn3cc(C(=O)O)ccc3n2)cc1", "inhibition": 67.7}, {"compound": "O=C(N/N=C\\c1c(O)ccc2ccccc12)c1ccc(Cn2cccn2)o1", "inhibition": 34.1}, {"compound": "CCc1ccc(/C=C2\\SC(=S)N(CCCC(=O)Nc3cc(C)on3)C2=O)cc1", "inhibition": 75.9}, {"compound": "CCC(c1ccc(O)c(O)c1)C(CC)c1ccc(O)c(O)c1", "note": "(stereo not drawn)", "inhibition": 99}, {"compound": "COc1ccc(-n2cc(-c3ccccc3)c3c(N4CCOCC4)ncnc32)cc1", "inhibition": 87.7}, {"compound": "O=C(CCl)N1c2ccccc2Sc2ccc3ccccc3c21", "inhibition": 100}, {"compound": "C/C(=N\\NC(=O)c1c(C)nc2ccccn12)c1ccc(O)cc1O", "inhibition": 3.34}, {"compound": "CCCCCCCn1c(=N)n(CC(=O)c2ccco2)c2ccccc21", "inhibition": 92.5}, {"compound": "Cc1cc(C(=O)Nc2cccc(C(=O)O)c2)oc1C", "inhibition": 89.9}, {"compound": "NS(=O)(=O)c1ccc(CCNc2nn3c(-c4ccc(F)c(Cl)c4)cnc3s2)cc1", "inhibition": 73.4}, {"compound": "COc1ccc(/C=C2\\SC(=S)N(CCCC(=O)NNC(=O)c3ccccc3O)C2=O)cc1", "inhibition": 15}, {"compound": "CCCCCCN1C=C/C(=C\\C=C(C#N)C#N)c2ccccc21", "inhibition": 50.3}, {"compound": "Cc1cc(NC(c2ccc(Cl)cc2)c2ccc3cccnc3c2O)no1", "note": "(stereo not drawn)", "inhibition": 39.3}, {"compound": "CCCn1nc(C(=O)Nc2nc(-c3ccccn3)cs2)c2ccccc2c1=O", "inhibition": 13.9}, {"compound": "COc1ccc(-n2c(O)c(/C=N/Nc3nc(C)cc(C)n3)c3ccccc3c2=O)cc1OC", "inhibition": -8.04}, {"compound": "Cc1ccccc1CNC(=O)C1CCCN(c2nnc(C)c3c(C)n(-c4ccccc4)nc23)C1", "note": "(stereo not drawn)", "inhibition": 97.3}, {"compound": "Oc1[nH]c2ccc(Br)cc2c1N=NC(=S)N1CCOCC1", "inhibition": 75.3}, {"compound": "COc1ccccc1Nc1nc(-c2sc(NC(=O)c3ccco3)nc2C)cs1", "inhibition": 18}, {"compound": "COc1ccc2c(c1)c(=Cc1ccc(N(C)C)cc1)c1cc(-c3ccccc3)[n+](C)n12", "inhibition": 99.5}, {"compound": "COc1cccc(/C=N/NC(=O)c2c(C)nc3ccc(Cl)cn23)c1O", "inhibition": -55.4}, {"compound": "O=C(CCSc1nc2ccccc2s1)N/N=C/c1c(O)ccc2ccccc12", "inhibition": -10.4}, {"compound": "COc1ccc(N(C(=O)CCl)C(C(=O)NC2CCCCC2)c2cccnc2)cc1", "note": "(stereo not drawn)", "inhibition": 82.9}, {"compound": "COc1ccc(/C=C2/CCCC(CN(C)C)C2=O)cc1", "note": "(stereo not drawn)", "inhibition": 80}, {"compound": "CS(=O)(=O)c1ccc(-c2sc3ccccc3c2C#CCCO)cc1", "inhibition": 90.1}, {"compound": "Cc1ccsc1/C=N/Nc1cccc(C(=O)O)c1", "inhibition": 95.8}, {"compound": "Nc1nonc1-n1nnc(C(=O)N/N=C/c2cc(Br)ccc2O)c1CNc1ccccc1", "inhibition": 70.2}, {"compound": "O=C(c1ccco1)N1CCN(C(c2ccccc2Cl)c2nnnn2Cc2cccs2)CC1", "note": "(stereo not drawn)", "inhibition": 69.4}]}]}
